For some of these results: Entries with a potency or affinity are not part of this list.
Tests used:
[1] = target: Protein translocase subunit SecA (Escherichia coli (strain K12)) (UniProt P10408); test: Assay to Identify E. coli SecA ATPase Inhibitors; format: functional; parameters: scale not given: direction of the effect not stated beside the values; settings: 30 µM
[2] = target: T1, Ubiquitin-activating enzyme e1, putative (Leishmania donovani (strain BPK282A1)) (UniProt E9BSI1); test: Leishmania donovani Ubiquitin Activating Enzyme (LdE1); format: functional; parameters: scale not given: direction of the effect not stated beside the values; settings: 30 µM
T1 sequence (whole entry): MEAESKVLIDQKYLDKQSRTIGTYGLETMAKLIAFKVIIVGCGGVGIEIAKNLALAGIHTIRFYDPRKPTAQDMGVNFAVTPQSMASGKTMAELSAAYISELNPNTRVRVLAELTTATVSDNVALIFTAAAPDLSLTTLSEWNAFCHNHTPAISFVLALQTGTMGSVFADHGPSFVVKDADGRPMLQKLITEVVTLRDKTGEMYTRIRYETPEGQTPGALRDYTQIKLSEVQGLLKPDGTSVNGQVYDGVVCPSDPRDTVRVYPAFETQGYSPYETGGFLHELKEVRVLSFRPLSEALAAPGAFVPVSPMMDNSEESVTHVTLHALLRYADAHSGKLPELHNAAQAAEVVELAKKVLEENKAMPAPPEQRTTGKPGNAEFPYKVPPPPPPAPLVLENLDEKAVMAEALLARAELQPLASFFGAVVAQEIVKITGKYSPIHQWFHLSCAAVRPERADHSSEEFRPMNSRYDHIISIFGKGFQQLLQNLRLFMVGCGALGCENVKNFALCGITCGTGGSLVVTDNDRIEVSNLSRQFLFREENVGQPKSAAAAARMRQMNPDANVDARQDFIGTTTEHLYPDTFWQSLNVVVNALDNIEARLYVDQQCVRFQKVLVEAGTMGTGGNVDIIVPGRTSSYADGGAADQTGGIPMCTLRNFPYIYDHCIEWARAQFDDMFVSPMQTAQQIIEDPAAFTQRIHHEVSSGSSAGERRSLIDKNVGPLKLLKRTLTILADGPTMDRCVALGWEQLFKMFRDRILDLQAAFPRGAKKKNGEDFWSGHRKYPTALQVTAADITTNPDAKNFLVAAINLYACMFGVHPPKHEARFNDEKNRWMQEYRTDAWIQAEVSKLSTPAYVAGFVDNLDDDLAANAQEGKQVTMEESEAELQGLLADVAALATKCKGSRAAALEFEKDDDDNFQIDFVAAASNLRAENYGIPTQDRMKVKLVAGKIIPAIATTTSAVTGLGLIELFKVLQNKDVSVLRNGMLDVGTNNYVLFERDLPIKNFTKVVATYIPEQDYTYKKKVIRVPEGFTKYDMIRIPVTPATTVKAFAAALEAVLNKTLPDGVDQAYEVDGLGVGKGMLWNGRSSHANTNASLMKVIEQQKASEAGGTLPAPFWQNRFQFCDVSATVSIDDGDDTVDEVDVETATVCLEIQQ

[3] = target: T2, Aspartate--tRNA(Asp/Asn) ligase (Mycobacterium tuberculosis (strain ATCC 25618 / H37Rv)) (UniProt P9WFW3); test: Assay for Asp RNA synthetase-1 from Mycobacterium tuberculosis; format: functional; parameters: scale not given: direction of the effect not stated beside the values; settings: 30 µM; further: in the data most compounds retested in dose-response had high values
T2 sequence (whole entry): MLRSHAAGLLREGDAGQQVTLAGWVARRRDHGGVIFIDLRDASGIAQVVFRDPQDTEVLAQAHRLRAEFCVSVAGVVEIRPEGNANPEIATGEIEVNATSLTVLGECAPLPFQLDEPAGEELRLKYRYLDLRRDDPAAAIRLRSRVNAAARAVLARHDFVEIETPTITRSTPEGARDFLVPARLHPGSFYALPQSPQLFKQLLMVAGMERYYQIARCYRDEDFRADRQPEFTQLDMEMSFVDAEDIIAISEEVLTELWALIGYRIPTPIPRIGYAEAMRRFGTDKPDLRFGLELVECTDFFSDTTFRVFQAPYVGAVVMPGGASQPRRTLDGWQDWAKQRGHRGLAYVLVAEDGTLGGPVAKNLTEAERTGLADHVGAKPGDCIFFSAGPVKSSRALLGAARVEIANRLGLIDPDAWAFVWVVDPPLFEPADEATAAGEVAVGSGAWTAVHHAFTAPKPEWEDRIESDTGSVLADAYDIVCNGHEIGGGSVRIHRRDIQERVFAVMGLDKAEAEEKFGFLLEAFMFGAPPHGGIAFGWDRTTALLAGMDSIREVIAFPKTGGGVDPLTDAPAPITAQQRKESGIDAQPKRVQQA

[4] = target: AMP-activated protein kinase, AMPK (Homo sapiens) (UniProt P54646+O43741+P54619+Q9UGJ0+Q9Y478+Q13131+Q9UGI9); test: AMP-dependent Kinase enzyme assay. An in vitro enzyme assay that detects ADP turnover that is directly proportional to AMPK activity. This uses naive AMPK that is activated during the assay with MK-8722; format: functional; parameters: scale not given: direction of the effect not stated beside the values; settings: 30 µM
[5] = target: Sialic acid-binding Ig-like lectin 9 (Homo sapiens) (UniProt Q9Y336); test: Hs-Siglec9 ALPHAscreen SOP 20170721; parameters: scale not given: direction of the effect not stated beside the values; settings: 10 µM
Trypanosoma cruzi = test: Trypanosoma cruzi phosphomannomutase and mannose-1-phosphate guanylyltransferase assay; format: functional; parameters: scale not given: direction of the effect not stated beside the values; settings: 10 µM
[6] = target: T3, Arginase-2, mitochondrial (Homo sapiens) (UniProt P78540); test: in vitro enzyme assay to detect the production of urea directly proportional to the activity of Arginase II; format: functional; parameters: scale not given: in the data most compounds retested in dose-response had high values; settings: 33.3 µM
T3 sequence (whole entry): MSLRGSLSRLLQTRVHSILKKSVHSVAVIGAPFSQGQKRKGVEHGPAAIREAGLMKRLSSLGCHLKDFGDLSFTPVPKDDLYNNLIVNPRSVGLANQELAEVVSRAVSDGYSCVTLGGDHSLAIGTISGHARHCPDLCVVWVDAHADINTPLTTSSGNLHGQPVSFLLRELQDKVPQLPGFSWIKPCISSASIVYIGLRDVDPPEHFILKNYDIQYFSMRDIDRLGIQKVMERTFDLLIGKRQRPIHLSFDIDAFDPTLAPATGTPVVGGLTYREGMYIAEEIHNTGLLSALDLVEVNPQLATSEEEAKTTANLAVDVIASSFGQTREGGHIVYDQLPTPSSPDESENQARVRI

[7] = target: T4, Proteasome subunit beta (Trypanosoma cruzi) (UniProt O96673); test: Trypanosoma cruzi proteasome chymotrypsin-like activity (TcProtChymo) assay.; format: functional; parameters: scale not given: in the data most compounds retested in dose-response had high values; settings: 9.37 µM
T4 sequence (whole entry): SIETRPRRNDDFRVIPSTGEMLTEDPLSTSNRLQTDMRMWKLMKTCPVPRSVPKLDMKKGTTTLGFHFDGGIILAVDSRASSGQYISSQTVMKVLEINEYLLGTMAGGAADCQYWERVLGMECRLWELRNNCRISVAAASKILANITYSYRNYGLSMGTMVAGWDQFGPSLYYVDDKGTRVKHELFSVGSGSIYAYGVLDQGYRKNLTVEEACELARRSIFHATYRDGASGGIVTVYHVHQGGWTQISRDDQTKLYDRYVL

Homo sapiens = species on record: Homo sapiens; test: To identify inhibition of the IFN signalling (Jak-Stat) pathway via expression of an eGFP reporter gene under the control of an IFN-stimulated response element (ISRE) containing MxA promoter.; format: functional; parameters: scale not given: direction of the effect not stated beside the values; settings: 30 µM
[8] = target: Shiga toxin 2 (Escherichia coli O157:H7) (UniProt P09385+P09386); test: E. coli 0.157:H7 Shiga Toxin SOP - stx2 screening assay; format: functional; parameters: scale not given: direction of the effect not stated beside the values; settings: 30 µM
[9] = target: T5, Tyrosyl-tRNA synthetase, putative (Trypanosoma cruzi (strain CL Brener)) (UniProt Q4DSP6); test: Trypanosoma cruzi tyrosyl tRNA synthetase (TcYRS) _High Tyrosine SOP; format: functional; parameters: scale not given: in the data most compounds retested in dose-response had high values; settings: 30 µM
T5 sequence (whole entry): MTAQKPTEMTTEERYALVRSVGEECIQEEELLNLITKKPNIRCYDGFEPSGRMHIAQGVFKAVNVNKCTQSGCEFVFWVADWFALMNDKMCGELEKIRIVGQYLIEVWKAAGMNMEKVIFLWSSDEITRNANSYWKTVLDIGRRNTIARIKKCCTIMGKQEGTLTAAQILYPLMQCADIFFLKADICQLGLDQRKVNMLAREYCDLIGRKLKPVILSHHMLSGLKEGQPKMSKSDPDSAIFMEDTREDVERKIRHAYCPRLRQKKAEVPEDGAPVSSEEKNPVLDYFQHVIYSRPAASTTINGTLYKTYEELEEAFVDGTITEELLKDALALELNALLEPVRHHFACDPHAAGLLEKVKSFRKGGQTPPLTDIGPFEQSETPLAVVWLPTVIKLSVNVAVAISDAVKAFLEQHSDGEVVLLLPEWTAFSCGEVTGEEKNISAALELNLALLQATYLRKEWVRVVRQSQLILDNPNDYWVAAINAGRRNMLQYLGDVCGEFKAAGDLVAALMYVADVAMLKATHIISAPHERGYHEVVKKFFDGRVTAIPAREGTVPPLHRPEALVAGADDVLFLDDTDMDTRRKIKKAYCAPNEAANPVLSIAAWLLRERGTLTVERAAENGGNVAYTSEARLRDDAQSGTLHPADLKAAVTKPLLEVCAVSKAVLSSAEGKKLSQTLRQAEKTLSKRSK

[10] = target: T5, Tyrosyl-tRNA synthetase, putative (Trypanosoma cruzi (strain CL Brener)); test: Trypanosoma cruzi tyrosyl tRNA synthetase (TcYRS) SOP; format: functional; parameters: scale not given: direction of the effect not stated beside the values; settings: 30 µM
[11] = target: Chromo domain-containing protein 1 (Saccharomyces cerevisiae (strain ATCC 204508 / S288c) (Baker's yeast)) (UniProt P32657); test: ScCHD-1 Enzyme Inhibition Assay; format: functional; parameters: scale not given: in the data most compounds retested in dose-response had high values; settings: 30 µM
[12] = target: T6, Methionyl-tRNA synthetase, putative (Leishmania donovani (strain BPK282A1)) (UniProt E9BF75); test: Leishmania donovani Methionine tRNA synthetase (LdMetRS):v7. Dose response assay; format: functional; parameters: conc 80 nM, time 150 minutes
T6 sequence (whole entry): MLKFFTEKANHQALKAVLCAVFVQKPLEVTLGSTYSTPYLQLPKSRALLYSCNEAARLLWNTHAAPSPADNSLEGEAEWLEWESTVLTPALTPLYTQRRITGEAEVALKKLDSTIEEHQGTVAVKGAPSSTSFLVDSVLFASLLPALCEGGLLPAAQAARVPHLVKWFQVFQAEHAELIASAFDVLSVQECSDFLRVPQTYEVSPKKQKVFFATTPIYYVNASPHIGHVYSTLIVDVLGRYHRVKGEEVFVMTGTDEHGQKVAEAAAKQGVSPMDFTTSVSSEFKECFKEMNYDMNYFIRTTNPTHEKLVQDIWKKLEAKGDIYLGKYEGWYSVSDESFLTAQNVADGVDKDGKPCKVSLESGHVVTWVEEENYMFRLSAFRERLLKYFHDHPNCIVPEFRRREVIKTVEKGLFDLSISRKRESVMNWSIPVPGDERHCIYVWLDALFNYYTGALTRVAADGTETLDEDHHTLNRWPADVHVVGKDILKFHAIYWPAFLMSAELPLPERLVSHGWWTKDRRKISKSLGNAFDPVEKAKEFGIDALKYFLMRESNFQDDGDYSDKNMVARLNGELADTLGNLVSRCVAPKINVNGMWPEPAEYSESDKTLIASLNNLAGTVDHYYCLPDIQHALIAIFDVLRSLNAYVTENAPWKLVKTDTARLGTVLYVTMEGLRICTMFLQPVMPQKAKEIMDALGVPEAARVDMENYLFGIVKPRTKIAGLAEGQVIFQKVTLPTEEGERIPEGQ

Chain of Sialic acid-binding Ig-like lectin 9 (Homo sapiens) (Q9Y336 whole entry): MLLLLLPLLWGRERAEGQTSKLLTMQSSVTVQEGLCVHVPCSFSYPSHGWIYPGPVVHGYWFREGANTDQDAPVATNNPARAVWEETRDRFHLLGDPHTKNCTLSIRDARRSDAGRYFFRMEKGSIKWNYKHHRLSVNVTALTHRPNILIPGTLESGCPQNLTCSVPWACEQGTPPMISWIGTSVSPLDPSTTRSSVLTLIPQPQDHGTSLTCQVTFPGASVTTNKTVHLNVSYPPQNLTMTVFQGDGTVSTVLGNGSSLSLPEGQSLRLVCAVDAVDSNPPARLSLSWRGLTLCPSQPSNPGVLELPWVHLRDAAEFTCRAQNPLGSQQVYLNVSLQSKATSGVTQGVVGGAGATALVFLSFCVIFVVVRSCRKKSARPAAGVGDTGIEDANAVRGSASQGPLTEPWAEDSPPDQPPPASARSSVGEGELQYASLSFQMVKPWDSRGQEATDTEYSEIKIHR
Chain of Protein translocase subunit SecA (Escherichia coli (strain K12)) (P10408 whole entry): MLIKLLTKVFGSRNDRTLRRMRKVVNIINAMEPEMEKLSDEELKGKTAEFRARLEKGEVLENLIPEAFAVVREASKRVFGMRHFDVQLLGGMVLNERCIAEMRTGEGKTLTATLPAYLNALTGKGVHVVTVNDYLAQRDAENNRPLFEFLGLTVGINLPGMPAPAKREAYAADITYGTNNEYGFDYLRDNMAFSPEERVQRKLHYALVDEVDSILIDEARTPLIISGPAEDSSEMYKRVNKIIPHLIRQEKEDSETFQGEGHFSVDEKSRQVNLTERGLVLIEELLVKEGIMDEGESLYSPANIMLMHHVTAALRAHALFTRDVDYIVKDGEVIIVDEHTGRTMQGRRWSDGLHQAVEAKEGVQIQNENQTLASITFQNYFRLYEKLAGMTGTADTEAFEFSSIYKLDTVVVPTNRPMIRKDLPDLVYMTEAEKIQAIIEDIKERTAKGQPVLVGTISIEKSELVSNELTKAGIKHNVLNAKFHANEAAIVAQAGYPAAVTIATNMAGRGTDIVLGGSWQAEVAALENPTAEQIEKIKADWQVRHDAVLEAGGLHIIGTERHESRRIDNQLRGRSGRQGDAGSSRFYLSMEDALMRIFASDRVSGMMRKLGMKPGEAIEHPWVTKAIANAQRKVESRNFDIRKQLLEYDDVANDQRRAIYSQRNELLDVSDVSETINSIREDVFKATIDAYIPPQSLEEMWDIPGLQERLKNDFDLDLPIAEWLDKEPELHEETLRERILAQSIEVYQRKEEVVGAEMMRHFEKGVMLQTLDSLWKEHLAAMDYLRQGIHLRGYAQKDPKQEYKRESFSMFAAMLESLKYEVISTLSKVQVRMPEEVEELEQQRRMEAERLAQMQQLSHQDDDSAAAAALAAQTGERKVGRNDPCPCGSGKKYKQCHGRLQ
Chain of Chromo domain-containing protein 1 (Saccharomyces cerevisiae (strain ATCC 204508 / S288c) (Baker's yeast)) (P32657 whole entry, the tested form may be a part): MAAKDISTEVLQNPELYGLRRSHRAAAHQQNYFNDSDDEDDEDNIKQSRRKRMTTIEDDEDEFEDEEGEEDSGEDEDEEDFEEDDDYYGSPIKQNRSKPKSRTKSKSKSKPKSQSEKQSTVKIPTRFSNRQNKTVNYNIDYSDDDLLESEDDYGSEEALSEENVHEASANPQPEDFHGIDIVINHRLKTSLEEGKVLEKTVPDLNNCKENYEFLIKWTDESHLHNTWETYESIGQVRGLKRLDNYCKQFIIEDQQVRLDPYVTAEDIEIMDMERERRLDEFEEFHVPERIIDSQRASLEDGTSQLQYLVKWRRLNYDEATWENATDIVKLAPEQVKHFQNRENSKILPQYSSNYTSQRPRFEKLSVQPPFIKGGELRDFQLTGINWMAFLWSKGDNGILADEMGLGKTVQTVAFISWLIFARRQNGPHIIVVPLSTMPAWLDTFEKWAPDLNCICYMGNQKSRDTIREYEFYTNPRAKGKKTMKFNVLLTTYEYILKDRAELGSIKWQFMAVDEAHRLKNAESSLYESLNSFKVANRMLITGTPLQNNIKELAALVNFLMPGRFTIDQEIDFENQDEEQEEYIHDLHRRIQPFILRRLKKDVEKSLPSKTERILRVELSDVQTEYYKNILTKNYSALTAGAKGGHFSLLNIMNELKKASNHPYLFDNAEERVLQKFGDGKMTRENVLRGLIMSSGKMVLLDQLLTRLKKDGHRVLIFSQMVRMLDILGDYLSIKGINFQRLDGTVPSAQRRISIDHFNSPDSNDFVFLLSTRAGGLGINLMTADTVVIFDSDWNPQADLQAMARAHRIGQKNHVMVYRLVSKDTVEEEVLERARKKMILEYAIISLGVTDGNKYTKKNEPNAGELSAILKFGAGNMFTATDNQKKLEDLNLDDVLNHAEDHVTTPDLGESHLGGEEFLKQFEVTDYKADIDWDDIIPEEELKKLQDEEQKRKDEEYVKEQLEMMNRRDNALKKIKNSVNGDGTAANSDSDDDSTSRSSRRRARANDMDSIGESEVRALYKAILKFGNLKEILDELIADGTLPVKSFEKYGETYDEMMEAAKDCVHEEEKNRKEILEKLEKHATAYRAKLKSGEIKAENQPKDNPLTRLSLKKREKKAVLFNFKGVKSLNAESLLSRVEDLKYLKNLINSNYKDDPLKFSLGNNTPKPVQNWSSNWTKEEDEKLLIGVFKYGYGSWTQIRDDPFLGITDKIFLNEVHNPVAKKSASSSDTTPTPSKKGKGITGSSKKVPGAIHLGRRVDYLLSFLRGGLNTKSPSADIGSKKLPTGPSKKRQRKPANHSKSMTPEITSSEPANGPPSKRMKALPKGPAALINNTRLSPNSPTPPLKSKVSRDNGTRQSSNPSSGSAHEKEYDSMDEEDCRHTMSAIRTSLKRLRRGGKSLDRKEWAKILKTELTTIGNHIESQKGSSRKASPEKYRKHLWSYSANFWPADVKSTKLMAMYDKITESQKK

COCCN1C[C@@H]2[C@@H](OC)CCN(Cc3cccc(C)n3)[C@@H]2C1
Percent Effect [1]: -1.97%
Percent Effect [2]: 11%
Percent Effect [3]: -0.137%
Percent Effect [4]: -7.2%
Percent Effect [5]: 9.07%
Percent Effect (Trypanosoma cruzi): 6.75%
Percent Effect [6]: -2%
Percent Effect [7]: 12.1%
Percent Effect (Homo sapiens): -7.05%
Percent Effect [8]: -22.1%
Percent Effect [9]: 7.29%
Percent Effect [10]: 13.6%
Percent Effect [11]: -5.26%

Cn1cc(CN2CC[C@H]3CO[C@H](CNc4ncccn4)[C@H]3C2)cn1
Percent Effect [1]: -1.24%
Percent Effect [2]: 13.3%
Percent Effect [3]: -0.0582%
Percent Effect [4]: 1.6%
Percent Effect [5]: -7.11%
Percent Effect (Trypanosoma cruzi): 5.02%
Percent Effect [6]: -57.2%
Percent Effect [7]: 9.4%
Percent Effect (Homo sapiens): 3.12%
Percent Effect [8]: -32.2%
Percent Effect [9]: 7.29%
Percent Effect [10]: 22.5%
Percent Effect [11]: -6.99%

Oc1cc(Cl)cc(Cl)c1
PXC50 ([12]; MAX_EFFECT 13.49809886): < 3
PXC50 ([12]; MAX_EFFECT 17.06263499): < 3

Cc1nc(N2C[C@@H]3CCN(C)[C@@H]3C2)c2ccsc2n1
PXC50 ([12]; MAX_EFFECT 4.081632653): < 4
PXC50 ([12]; MAX_EFFECT 6.313131313): < 4

Oc1ccc(Cl)cc1Cl
PXC50 ([12]; MAX_EFFECT 9.315589354): < 3
PXC50 ([12]; MAX_EFFECT 10.1511879): < 3

Cc1cc(Cl)cc(Cl)c1O
PXC50 ([12]; MAX_EFFECT 7.127429806): < 3
PXC50 ([12]; MAX_EFFECT 14.63878327): < 3

CCc1nnc(C(C)N2CCCN(C(=O)Oc3ccccc3)CC2)o1 (centres undefined)
Percent Effect [1]: -1.28%
Percent Effect [2]: 15.8%
Percent Effect [3]: -3.35%
Percent Effect [4]: 0.0863%
Percent Effect [5]: -6.34%
Percent Effect (Trypanosoma cruzi): -6.72%
Percent Effect [6]: -3.55%
Percent Effect [7]: 12.6%
Percent Effect (Homo sapiens): 3.97%
Percent Effect [8]: -15.6%
Percent Effect [9]: 2.13%
Percent Effect [10]: 5.2%
Percent Effect [11]: -5.08%

COC(=O)Nc1cc(Cl)cc(Cl)c1
PXC50 ([12]; MAX_EFFECT 8.423326134): < 3
PXC50 ([12]; MAX_EFFECT 23.76425856): < 3

Reference: ChEMBL document CHEMBL3988442, “University of Dundee, Small-Polar-MMV Screening Library” (2021)
